Menin MLL FP TR: qHTS Assay for Inhibitors Targeting the Menin-MLL Interaction in MLL Related Leukemias: Competition With Texas Red Labeled MLL-derived Mutant Peptide; Menin + Texas Red MLL mutant peptide, fluorescence polarization; Potency, µM (top dose mostly 61.6 µM), hits mostly inhibitors; 270,000 tested, 0.23% active; AID 1768, 2009; active means well fitted inhibition curve with a large enough effect in the polarisation, with a control signal flat, not every such curve was filed as active; inconclusive means small, poorly fitted or top-dose-only effect, or effect the other way, or a change in a side signal; inactive means no such curve, though single readings can be large or run the other way; the % refers to the polarisation
Target sequence (O00255 whole entry, looked up): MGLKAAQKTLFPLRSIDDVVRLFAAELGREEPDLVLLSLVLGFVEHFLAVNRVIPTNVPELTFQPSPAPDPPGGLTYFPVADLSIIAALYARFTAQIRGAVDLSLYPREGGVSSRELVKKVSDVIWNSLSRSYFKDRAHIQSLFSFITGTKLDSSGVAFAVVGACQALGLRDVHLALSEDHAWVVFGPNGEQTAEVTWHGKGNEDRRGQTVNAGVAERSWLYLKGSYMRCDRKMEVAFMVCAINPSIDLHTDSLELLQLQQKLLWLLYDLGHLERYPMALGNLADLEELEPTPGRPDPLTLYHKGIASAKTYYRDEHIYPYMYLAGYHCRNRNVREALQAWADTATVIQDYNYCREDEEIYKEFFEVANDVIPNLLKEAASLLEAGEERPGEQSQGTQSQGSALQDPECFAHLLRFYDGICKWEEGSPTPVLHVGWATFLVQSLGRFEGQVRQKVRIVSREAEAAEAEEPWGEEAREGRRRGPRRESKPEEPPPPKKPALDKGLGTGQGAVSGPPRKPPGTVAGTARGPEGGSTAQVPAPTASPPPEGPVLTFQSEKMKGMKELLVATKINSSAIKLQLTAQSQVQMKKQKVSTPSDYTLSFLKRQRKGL
B2AR arrestin: qHTS assay of beta-arrestin-biased ligands of beta2-adrenergic receptor. Beta-2 adrenergic receptor (Homo sapiens), P07550. beta-arrestin recruitment to beta2AR, cell-based reporter. 330,000 tested, 0.02% active. Potency, µM (titrated, usually from 46.1 µM), most hits filed as activators; active means well fitted activation curve with a large enough effect; inconclusive means small, poorly fitted or top-dose-only effect; further: nearly all actives have a fitted effect of over 65% in size
TSG101-PTAP inh: qHTS Assay for Iinhibitors of HIV-1 Budding by Blocking the Interaction of PTAP/TSG101 | Potency, µM (series often up to 115 µM), usual class: inhibitors | 340,000 tested, under 10 active | Fluorescence polarization, FITC-PTAP peptide / Tsg101 binding | AID 493005, 2010 | Tumor susceptibility gene 101 protein (Homo sapiens), Q99816; active means well fitted inhibition curve with a large enough effect in the main read-out, with a control signal flat, not every such curve was filed as active; inconclusive means small, poorly fitted or top-dose-only effect, or effect the other way, or a change in a side signal; inactive means no such curve, though single readings can be large or run the other way
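FP read-out: FITC-PTAP peptide, 50 nM final, binding Tsg101 binding domain, 10 uM final; 20 min, r.t.; 10 mM HEPES pH 7.5, 0.15 M NaCl, 0.01% Tween 20, 3 mM EDTA, 0.1 mM TCEP.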
Menin-MLL FL inh: qHTS Assay for Inhibitors Targeting the Menin-MLL Interaction in MLL Related Leukemias: Competition With Fluorescein Labeled MLL-derived Peptide | FP activity change, % at 61.4 µM | 290,000 tested, under 10 active | Fluorescence polarization, fluorescein-MLL peptide displacement from menin; active means well fitted curve in the direction sought with a large enough effect in the polarisation, not every such curve was filed as active; inconclusive means small, poorly fitted or top-dose-only effect, or effect the other way, or a change in a side signal; inactive means no such curve, though single readings can be large or run the other way; the % refers to the polarisation
MLL CXXC-DNA inh: qHTS Fluorescence Polarization Assay for Inhibitors of MLL CXXC domain - DNA interaction. Potency, µM (titrated, usually from 115 µM), usual class: inhibitors. MLL-CXXC / FITC-HOXA9 DNA fluorescence polarization. 290,000 tested, 0.037% active. AID 2662, 2010; active means well fitted inhibition curve with a large enough effect in the polarisation, with a control signal flat, not every such curve was filed as active; inconclusive means small, poorly fitted or top-dose-only effect, or effect the other way, or a change in a side signal; inactive means no such curve, though single readings can be large or run the other way; the % refers to the polarisation
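Steps: dispense CXXC domain solution (7 uM) → pin compounds or unlabeled HOX-A9 DNA control → 5 min ambient → add FLSN-HOX-A9 solution (50 nM) → spin → 30 min ambient → fluorescence polarization. Tris pH 7.5/NaCl/DTT/BSA buffer.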
BCR signal inh: qHTS Assay to Find Inhibitors of Chronic Active B-Cell Receptor Signaling; ABC-DLBCL IkBa-CBG/CBR reporter, luminescence ratio, 4 h; Potency, µM (titrated, usually from 46.1 µM), hits mostly inhibitors; 340,000 tested, 0.05% active; AID 493014, 2011; active means well fitted inhibition curve with a large enough effect in the signal ratio, with a control signal flat, not every such curve was filed as active; inconclusive means small, poorly fitted or top-dose-only effect, or effect the other way, or a change in a side signal; the % refers to the signal ratio
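Compounds up to 46 uM were incubated four hours with TMD8 cells whose green CBG68 luciferase is fused to IkappaBalpha; red CBR luminescence normalised the signal, and concentration-effect curves were fitted to fusion, red and ratio data.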
Numbers stand for hits. Shown is part of a subset that was picked to be rich in hits.

What do the screens show for `Cc1ccc(-n2nnnc2-c2ccco2)cc1`?
Menin MLL FP TR: inactive; B2AR arrestin: inactive; TSG101-PTAP inh: inactive; Menin-MLL FL inh: inactive; MLL CXXC-DNA inh: inactive; BCR signal inh: inactive

Results for Oc1ccccc1/C=N/Nc1nc2ccccc2o1 ?
B2AR arrestin: 14.1µM; TSG101-PTAP inh: inactive; Menin-MLL FL inh: inactive; MLL CXXC-DNA inh: inactive; BCR signal inh: inconclusive

How did CCCN1CCCc2ccccc21 do in these assays?
Menin MLL FP TR: 25.1µM; B2AR arrestin: inactive; TSG101-PTAP inh: inactive; Menin-MLL FL inh: inactive; MLL CXXC-DNA inh: inactive; BCR signal inh: inactive

Results for CC1=CC(C)(C)N2C(=O)C(=O)c3cc(OC(=O)c4ccco4)cc1c32 ?
Menin MLL FP TR: inactive; B2AR arrestin: inactive; TSG101-PTAP inh: inactive; Menin-MLL FL inh: inactive; MLL CXXC-DNA inh: inactive; BCR signal inh: 11.2µM

How did COc1cc(/C=C/c2ccc(O)cc2)cc(OC)c1 do in these assays?
Menin MLL FP TR: inconclusive; B2AR arrestin: inactive; TSG101-PTAP inh: inactive; Menin-MLL FL inh: inactive; MLL CXXC-DNA inh: inactive; BCR signal inh: 12.6µM

What do the screens show for `CCOc1cc(/C=C2\C(=O)NN(c3ccccc3)C2=O)cc([N+](=O)[O-])c1O`?
Menin MLL FP TR: inconclusive; B2AR arrestin: inactive; TSG101-PTAP inh: inactive; Menin-MLL FL inh: inactive; MLL CXXC-DNA inh: inconclusive; BCR signal inh: inconclusive

Results for COc1cc2c(cc1OC)-c1cc(NC3CCCC3)nc(=O)n1CC2 ?
Menin MLL FP TR: inactive; B2AR arrestin: inactive; TSG101-PTAP inh: inactive; Menin-MLL FL inh: inactive; MLL CXXC-DNA inh: inactive; BCR signal inh: 15.8µM

What do the screens show for `Cc1ccc2nc(NC(=O)COc3ccc(F)cc3)sc2c1`?
BCR signal inh: inactive

What do the screens show for `N#Cc1sc2nc(-c3cccs3)cc(-c3ccccc3)c2c1N`?
Menin MLL FP TR: 12.6µM; B2AR arrestin: inactive; TSG101-PTAP inh: inactive; Menin-MLL FL inh: inconclusive; MLL CXXC-DNA inh: inactive; BCR signal inh: inactive

Results for CCc1ccc(CNC(=O)C2CCN(S(=O)(=O)N3CCCC3)CC2)cc1 ?
B2AR arrestin: inactive; TSG101-PTAP inh: inactive; MLL CXXC-DNA inh: inactive; BCR signal inh: inactive

How did COc1cc2c(cc1OC)-c1cc(Nc3ccc(N(C)C)cc3)nc(=O)n1CC2 do in these assays?
B2AR arrestin: inactive; TSG101-PTAP inh: inactive; Menin-MLL FL inh: inactive; MLL CXXC-DNA inh: inactive; BCR signal inh: inconclusive

Results for O=c1cc(-c2cccc(F)c2)[nH]c2ccccc12 ?
Menin MLL FP TR: inactive; B2AR arrestin: inactive; TSG101-PTAP inh: inactive; Menin-MLL FL inh: inactive; MLL CXXC-DNA inh: inactive; BCR signal inh: 20.6µM

How did N#Cc1sc2nc(-c3cccs3)cc(-c3ccc(Cl)cc3)c2c1N do in these assays?
Menin MLL FP TR: 25.1µM; B2AR arrestin: inactive; TSG101-PTAP inh: inactive; Menin-MLL FL inh: inconclusive; MLL CXXC-DNA inh: inactive; BCR signal inh: inactive

What do the screens show for `CNC(=O)Nc1nnc(C(C)(C)C)s1`?
Menin MLL FP TR: inactive; B2AR arrestin: inactive; TSG101-PTAP inh: inactive; Menin-MLL FL inh: inactive; MLL CXXC-DNA inh: inactive; BCR signal inh: inactive

Results for NCCc1ccc(O)c(O)c1 ?
Menin MLL FP TR: inactive; B2AR arrestin: inactive; TSG101-PTAP inh: inactive; Menin-MLL FL inh: inactive; MLL CXXC-DNA inh: inactive; BCR signal inh: inactive

Results for CCn1c(=O)c2ccccc2n(Cc2cccc(C)c2)c1=O ?
Menin MLL FP TR: inactive; B2AR arrestin: inactive; TSG101-PTAP inh: inactive; Menin-MLL FL inh: inactive; MLL CXXC-DNA inh: inactive; BCR signal inh: inactive

What do the screens show for `Oc1nc(Nc2ccc(F)cc2)sc1/C=C1\C=Nc2ccccc21`?
B2AR arrestin: inactive; TSG101-PTAP inh: inactive; Menin-MLL FL inh: inactive; MLL CXXC-DNA inh: inactive; BCR signal inh: inconclusive

Results for CCOc1ccc2nc(NS(=O)(=O)Cc3ccccc3)sc2c1 ?
Menin MLL FP TR: inactive; B2AR arrestin: inactive; TSG101-PTAP inh: inactive; Menin-MLL FL inh: inactive; MLL CXXC-DNA inh: inactive; BCR signal inh: 7.31µM

Results for C[C@@H](C(=O)Nc1ccc2ccccc2c1)[C@H]1C[C@]1(C)[C@H](NS(=O)(=O)c1ccc2ccccc2c1)c1ccccc1 ?
Menin MLL FP TR: inconclusive; Menin-MLL FL inh: inactive

What do the screens show for `COc1cc(/C=C2\CC(C(C)(C)C)C/C(=C\c3cc(OC)c(OC)c(OC)c3)C2=O)cc(OC)c1OC` (configuration not stated)?
Menin MLL FP TR: 7.94µM; B2AR arrestin: inconclusive; TSG101-PTAP inh: inactive; Menin-MLL FL inh: inactive; MLL CXXC-DNA inh: inconclusive; BCR signal inh: inconclusive

Results for Cc1ccc2nc(SCC(=O)NC(=O)NCc3ccco3)[nH]c2c1 ?
Menin MLL FP TR: inactive; B2AR arrestin: inactive; TSG101-PTAP inh: inactive; Menin-MLL FL inh: inactive; MLL CXXC-DNA inh: inactive; BCR signal inh: inconclusive

Results for COc1ccc(NS(=O)(=O)c2cccs2)cn1 ?
Menin MLL FP TR: inactive; B2AR arrestin: inactive; TSG101-PTAP inh: inactive; Menin-MLL FL inh: inactive; MLL CXXC-DNA inh: inactive; BCR signal inh: inactive

Results for CCc1ccc(N2CC(C(=O)Nc3ccc(S(=O)(=O)N4CCCCC4)cc3)CC2=O)cc1 (configuration not stated) ?
Menin MLL FP TR: inactive; B2AR arrestin: inactive; Menin-MLL FL inh: inactive; MLL CXXC-DNA inh: inactive; BCR signal inh: inactive

What do the screens show for `CCN(CC)c1ccc(Nc2cc3n(c(=O)n2)CCc2cc(OC)c(OC)cc2-3)cc1`?
Menin MLL FP TR: inactive; B2AR arrestin: inactive; TSG101-PTAP inh: inactive; Menin-MLL FL inh: inactive; MLL CXXC-DNA inh: inactive; BCR signal inh: 11.2µM

What do the screens show for `CNC(=S)N/N=C(\C)c1ccc(Cl)s1`?
Menin MLL FP TR: inactive; B2AR arrestin: 18.4µM; TSG101-PTAP inh: inactive; Menin-MLL FL inh: inactive; MLL CXXC-DNA inh: inactive; BCR signal inh: 16.4µM

What do the screens show for `COc1cc(/C=C2/C(=O)N(c3ccc(C(=O)O)cc3)N=C2C)cc(OC)c1O`?
Menin MLL FP TR: inconclusive; B2AR arrestin: inactive; TSG101-PTAP inh: inactive; Menin-MLL FL inh: inactive; MLL CXXC-DNA inh: inactive; BCR signal inh: inconclusive

How did COc1ccc(NC(=O)C(c2ccc(OC)cc2)N(C)C(=O)CC2NC(=O)NC2=O)cc1 (configuration not stated) do in these assays?
Menin MLL FP TR: inactive; B2AR arrestin: inactive; TSG101-PTAP inh: inactive; Menin-MLL FL inh: inactive; MLL CXXC-DNA inh: inactive; BCR signal inh: inactive

How did CCCCOc1ccc(-c2nnn(CC(=O)c3c[nH]c4ccccc34)n2)cc1 do in these assays?
Menin MLL FP TR: 8.91µM; B2AR arrestin: inactive; TSG101-PTAP inh: inactive; Menin-MLL FL inh: inactive; MLL CXXC-DNA inh: inactive; BCR signal inh: inactive

Screens (PubChem)
